In publication PMC10668032, “Altered binding affinity of SIX1-Q177R correlates with enhanced WNT5A and WNT pathway effector expression in Wilms tumor”:
Over roughly 33,000 sequences, “e-score” has its median near -0.05; the highest 2% begin near 0.38. The sample as a whole holds a higher share of the highest values than the screen did.

Target: T1, SIX1-Q177R homeodomain (human, UniProt Q15475 108-198, Q177R)
T1 sequence: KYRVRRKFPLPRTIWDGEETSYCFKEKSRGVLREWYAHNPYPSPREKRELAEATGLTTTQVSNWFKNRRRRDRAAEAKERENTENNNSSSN
Test: universal protein binding microarray; Universal all-10-mer PBM (8x60K, AMADID 030236), 300 nM GST-tagged protein, Alexa Fluor 488 anti-GST; buffer, salt, pH and temperature not stated (as in Berger); high values mean tight binding
Settings: protein: ivt; tags: N-terminal GST; dsDNA, one strand shown
Method in brief: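 After in vitro transcription/translation, GST-tagged homeodomains were quantified against a recombinant GST standard curve by anti-GST western blot. They were then placed in duplicate at 300 nM final concentration on universal 'all 10-mer' protein binding microarrays of 8×60K format.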

Sequence | binding signal
AGTGTGAC | 0.359 ± 0.00684 E-score
CGTCCTAC | 0.182 ± 0.018 E-score
ACACTCCG | 0.3884 ± 0.00235 E-score
GACACTCA | 0.422 ± 0.00429 E-score
ACTCGGCA | 0.161 ± 0.0126 E-score
CACTTAGC | 0.179 ± 0.029 E-score
CCCCTAGC | 0.177 ± 0.00211 E-score
ACCTGGTG | 0.322 ± 0.00697 E-score
GCCAACAC | 0.3693 ± 0.00257 E-score
CACTCCAG | 0.225 ± 0.00445 E-score
GATACACC | 0.469 ± 0.00549 E-score
ACTGGTAT | 0.2685 ± 0.000262 E-score
CACCTTGA | 0.177 ± 0.00756 E-score
CACCGGTG | 0.418 ± 0.0109 E-score
CGTACCCC | 0.24 ± 0.0402 E-score
ACCCGGGG | 0.297 ± 0.0213 E-score
CCGGGATC | 0.164 ± 0.0362 E-score
GCACCAAC | 0.261 ± 0.0127 E-score
GACACAAC | 0.207 ± 0.0332 E-score
GGGGTAGA | 0.194 ± 0.0142 E-score
CCCTCTAC | 0.205 ± 0.0116 E-score

Sequence | binding signal
AGAACCCC | 0.182 ± 0.0559 E-score
ACGAGGTG | 0.251 ± 0.0125 E-score
AAGGACAC | 0.40482 ± 0.000361 E-score
AGTCGGGG | 0.158 ± 0.0158 E-score
CCGTGCGA | 0.155 ± 0.0514 E-score
AAGGTGTA | 0.461 ± 0.0153 E-score
ATCGGTGC | 0.204 ± 0.0156 E-score
CCCCGCCC | 0.223 ± 0.0451 E-score
CACGACAG | 0.1738 ± 0.000629 E-score
AAGTACCC | 0.2054 ± 0.000912 E-score
CCACGACA | 0.27 ± 0.00989 E-score
CCTGATAC | 0.202 ± 0.0295 E-score
CCACACGC | 0.282 ± 0.0206 E-score
AATAAACA | 0.218 ± 0.0334 E-score
GTTTAAAC | 0.3445 ± 0.00099 E-score
ACACCCAC | 0.4683 ± 0.00307 E-score
CACCCTAG | 0.3472 ± 0.00144 E-score
CCACACTC | 0.308 ± 0.014 E-score
AATACACC | 0.46 ± 0.00939 E-score
ATAAGCAC | 0.166 ± 0.0125 E-score
ACACCGTG | 0.472 ± 0.00577 E-score

Sequence | binding signal
CACTTTAC | 0.221 ± 0.0328 E-score
CATAGCAC | 0.195 ± 0.00827 E-score
AGAAACAC | 0.408 ± 0.0147 E-score
CAGAAGGG | 0.157 ± 0.0162 E-score
CGGTGTTA | 0.4847 ± 0.00334 E-score
GGTGTTGA | 0.4626 ± 0.00453 E-score
AACACGAA | 0.305 ± 0.0107 E-score
GGAGGACA | 0.246 ± 0.019 E-score
ACACTTAT | 0.349 ± 0.02 E-score
CGTACACA | 0.268 ± 0.0421 E-score
AGGGATAC | 0.165 ± 0.0372 E-score
AGTGTATG | 0.36 ± 0.013 E-score
GAGGGGAC | 0.2 ± 0.0143 E-score
GTGTGAGA | 0.291 ± 0.0156 E-score
ATACCGGG | 0.213 ± 0.0219 E-score
CGTTACAC | 0.424 ± 0.0188 E-score
GGTGTCCA | 0.48 ± 0.00796 E-score
CGGAGTTA | 0.253 ± 0.0116 E-score
TCACAACA | 0.195 ± 0.0326 E-score
GAGGTATA | 0.18 ± 0.0163 E-score
